# Source: PubChem
# 3CLpro inhibitor = SARS-CoV 3CLpro protease inhibition; P0C6X7; recombinant SARS-CoV 3CLpro, quenched FRET peptide cleavage; AID 1706; inhibition, % at 6 µM; 290,000 tested, 0.14% active; in the data active = inhibition above about 12%
# Bead autofluor = compound fluorescence in toxin protease inhibitor counterscreen. compound autofluorescence counterscreen, microsphere flow cytometry; active compounds read high. fluorescence intensity (no concentration beside the values). 360,000 tested, 3.1% active; in the data active = fluorescence intensity above about 16000; inconclusive = no clear call, values can overlap the other calls
# BoNT A protease = blocks Botulinum neurotoxin A light chain protease | multiplex microsphere protease substrate cleavage, flow cytometry | inhibition, % at 10 µM | 360,000 tested, 0.17% active
# Anthrax LF prot = inhibitors of Bacillus anthracis lethal factor protease. 360,000 tested, 0.12% active. inhibition, % at 10 µM. multiplex microsphere protease cleavage assay, LF. AID 588501
# Target sequence (P15917 whole entry, looked up): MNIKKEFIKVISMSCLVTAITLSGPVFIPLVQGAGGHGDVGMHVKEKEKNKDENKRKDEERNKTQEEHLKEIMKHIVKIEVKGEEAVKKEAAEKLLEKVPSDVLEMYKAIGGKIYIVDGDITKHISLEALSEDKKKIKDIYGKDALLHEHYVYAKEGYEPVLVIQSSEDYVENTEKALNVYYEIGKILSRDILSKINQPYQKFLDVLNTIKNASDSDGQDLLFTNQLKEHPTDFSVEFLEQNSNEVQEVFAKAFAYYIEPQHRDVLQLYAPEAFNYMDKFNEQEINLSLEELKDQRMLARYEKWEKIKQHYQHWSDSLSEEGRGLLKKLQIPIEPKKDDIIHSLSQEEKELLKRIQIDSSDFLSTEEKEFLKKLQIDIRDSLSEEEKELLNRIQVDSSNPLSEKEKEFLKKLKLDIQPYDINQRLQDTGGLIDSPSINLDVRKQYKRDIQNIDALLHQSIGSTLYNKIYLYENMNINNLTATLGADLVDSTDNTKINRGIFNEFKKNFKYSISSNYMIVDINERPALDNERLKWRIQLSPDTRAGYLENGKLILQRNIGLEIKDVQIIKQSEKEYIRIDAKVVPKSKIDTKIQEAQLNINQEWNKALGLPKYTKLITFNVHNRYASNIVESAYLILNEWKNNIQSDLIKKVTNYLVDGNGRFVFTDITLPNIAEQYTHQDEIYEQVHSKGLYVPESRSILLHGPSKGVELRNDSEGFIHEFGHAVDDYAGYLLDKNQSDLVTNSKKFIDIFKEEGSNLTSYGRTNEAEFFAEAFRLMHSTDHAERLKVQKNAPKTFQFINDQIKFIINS
# BoNT F protease = blocks Botulinum neurotoxin F light chain protease | AID 588497 | 360,000 tested, 0.22% active | Multiplex microsphere protease cleavage assay, flow cytometry | inhibition, % at 10 µM; in the data active = inhibition above about 35%, passing the limit was not always enough; inconclusive = no clear call, values can overlap the other calls
# A number is an active result; . = inactive; ? = inconclusive; / = no result given. Compounds with a hit are over-represented: about 3.5% of the library has one in this group of screens. Cut-off read from the data, not from the text of the source, unless noted: active = inhibition above about 30%; inconclusive = no clear call, values can overlap the other calls; inactive = below that.
SMILES,3CLpro inhibitor,Bead autofluor,BoNT A protease,Anthrax LF prot,BoNT F protease
O=C(CSc1nc2ccc([N+](=O)[O-])cc2[nH]1)NCCc1ccccc1,.,20820,.,.,.
C#CCOCCOCCOCCNc1nc(N2CCN(C(=O)[C@H](Cc3cc4ccccc4[nH]3)n3cc([C@@H](N)C(C)CC)nn3)CC2)nc(N2CCN(C(=O)[C@H](CCCCN)n3cc([C@@H](N)CC(C)C)nn3)CC2)n1 (some centres not stated),.,/,/,/,/
COc1cccc(NC(=O)N2CCN(C(=O)C(Cc3ccc(OC)c(OC)c3)NC(C)=O)CC2)c1 (configuration not stated),.,18405,?,.,.
COc1ccccc1-c1ccc(SCc2cccc(F)c2)nn1,.,.,.,.,.
COC(=O)c1ccccc1NC(=O)Cn1c(SC)c(F)cnc1=O,.,19945,.,.,.
CCc1nnc(NC(=O)CSc2nnc3scc(-c4ccc(C)cc4)n23)s1,.,21013,.,.,.
O=C(c1cccs1)N(Cc1cccc(Cl)c1)C1CCS(=O)(=O)C1 (configuration not stated),.,21176,?,.,.
CCC(/C=C1\Sc2ccc(OC)cc2N1CC)=C\c1sc2ccc(OC)cc2[n+]1CCCS(=O)(=O)[O-],.,.,100.5,48.0,.
NC(=O)C1CCN(C(=O)c2cnn(-c3ccccc3)c2NC(=O)c2ccco2)CC1,.,.,.,.,.
Cc1ccccc1S(=O)(=O)Cc1ccc(C(=O)NCCCN2CCN(C)CC2)o1,.,22715,.,.,.
Cc1nn(C(=O)c2cccnc2)c(C)c1Sc1ccccc1,.,.,.,.,.
Cc1nc(N2CCCC2)c2nnn(Cc3ccccc3Cl)c2n1,.,20754,.,.,.
O=C(CSc1nnc(-c2cccs2)o1)NCC1CN(Cc2ccccc2)CCO1 (configuration not stated),.,20699,.,.,.
O=C(COC(=O)c1cc(S(=O)(=O)N2CCCCC2)ccc1Cl)NC1CCCCC1,/,.,.,.,.
Cc1cc2oc(=O)cc(-c3ccccc3)c2c(C)c1-c1ccc(F)c(Cl)c1,/,.,.,.,.
CC1(C)CC(NCCN2CCN(C3=CC(=C(C#N)C#N)CC(C)(C)C3)CC2)=CC(=C(C#N)C#N)C1,.,.,.,.,.
CC(=O)Cc1nsc(NC(=O)c2ccc(-c3ccc(Cl)cc3Cl)o2)n1,.,20376,.,.,.
Cc1ccc(CN2C(=O)COc3cc(NS(C)(=O)=O)ccc32)cc1,/,.,.,.,.
Cc1cccc(CSc2nc3c(c(=O)[nH]2)CCC3)c1,.,.,.,.,.
Cc1ccc(CCC(=O)NCc2ccccc2)o1,.,.,.,.,.
CC(NS(=O)(=O)c1ccc(F)cc1)C(c1cccs1)N1CCN(C)CC1 (configuration not stated),.,24274,.,.,.
Fc1cccc(CN2CCN(c3ncccn3)CC2)c1,.,19248,.,.,.
CCCc1cc(=O)[nH]c(SCc2ccccc2Cl)n1,.,20635,.,.,.
CCN(CC)S(=O)(=O)c1cc(NS(=O)(=O)c2cccc(Cl)c2)ccc1C,.,.,.,.,.
Cc1cccc(CN(C)C[C@H]2OCc3cnnn3CCCC(=O)N([C@H](C)CO)C[C@@H]2C)c1,/,.,.,.,.
SMILES,3CLpro inhibitor,Bead autofluor,BoNT A protease,Anthrax LF prot,BoNT F protease
O=C(O)CCc1nn2c3ccccc3n(CC(=O)c3ccccc3)c2nc1=O,.,22951,.,.,.
Cc1nn(Cc2ccc(C(=O)N3N=C(C(F)F)CC3(O)C(F)F)o2)c(C)c1[N+](=O)[O-] (configuration not stated),.,.,.,.,.
CCCCC1=CC2=C(c3ccco3)C(=O)C(C)(OC(=O)c3ccc(OC)cc3)C(=O)C2=CN1Cc1ccco1 (configuration not stated),/,.,.,.,.
CN(C)c1ccc(-n2cccc2/C=C/[N+](=O)[O-])cc1,.,.,.,.,.
Cc1nn(Cc2ccccc2)c2c1C(c1ccco1)C(C#N)=C(N)O2 (configuration not stated),.,.,.,.,.
CCOc1ccc(C(=O)NCCC(=O)N2CCC3(CC2)NCCc2[nH]cnc23)cc1,.,.,.,.,.
CN(Cc1ccc(OC(F)F)cc1)C(=O)C1CCN(S(=O)(=O)c2ccc3c(c2)OCCO3)CC1,/,.,.,.,.
Fc1ccc(Br)cc1C1C=C(c2ccc(Br)cc2)Nc2ncnn21 (configuration not stated),.,22136,.,.,.
c1cncc(-c2nnc3n2N=C(c2cccs2)CS3)c1,.,.,.,.,.
CN(C)S(=O)(=O)c1cccc(-c2cn3ccccc3n2)c1,.,.,.,.,.
